Tgondii IFNg = T. gondii growth inhibition with IFN-gamma, primary screen, cell-based | Toxoplasma gondii growth in IFN-gamma-treated host cells; hits give low values | activity change, negative = inhibition, % (test concentration not listed) | hit rate 3.8% among 69,000; in the data active means activity change below about -70%, passing the limit was not always enough;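 further: host cells are HeLa cells infected with Toxoplasma gondii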
Active calls of the source: *; i = inactive. The full list was thinned out, with hits kept by preference.

SMILES	Tgondii IFNg
O=C(c1ccccc1Br)N1CCC2(CC1)Nc1cc(F)ccc1-n1cccc12	38
COc1cccc(S(=O)(=O)N(C)C[C@@H]2OCc3ccccc3-c3c(n(C)c4ccccc34)C(=O)N([C@H](C)CO)C[C@@H]2C)c1	-57
CCc1nnc(CNC(=O)c2ccc(Cn3nc(C)cc3C)cc2)s1	8
CNC(=O)c1ccc(-c2ccc(CNC(=O)COC)cc2)nc1C	-74*
O=C(NC1CCCC1)C1CC(=O)N(CCc2c[nH]c3ccc(Cl)cc23)C1 (centres undefined)	324
CCCC#Cc1ccc2c(c1)O[C@H](CN(C)Cc1ccccn1)[C@@H](C)CN([C@H](C)CO)S2(=O)=O	-29
CCc1ccc(CNC(=O)c2nnn(Cc3nc(-c4cccc(C)c4)oc3C)c2C)cc1	-80*
CCN(Cc1ccc2c(C)cc(=O)oc2c1)CC1CCOCC1	-46
CCCC(=O)N1CCc2c([nH]c3ccccc23)C1c1ccccc1 (centres undefined)	259
O=C(C[C@H]1CC[C@H]2[C@@H](COC[C@H](O)CN2C(=O)c2ccncc2)O1)Nc1ccc(-c2ccccc2)cc1	-57
COc1ccccc1C(=O)Nc1ccc2c(c1)C(=O)N(C)C[C@@H](OC)[C@@H](C)CN(C(C)=O)[C@@H](C)CO2	23
CC(C)c1cc(C2CCN(C(=O)Cn3cnnn3)CC2)[nH]n1	0
CCn1c(C2CCCN(C(=O)Cc3ccc4c(c3)OCO4)C2)nn(C)c1=O (centres undefined)	7
Cc1ccc(C(=O)NCCSCc2ccccc2Cl)cc1	-21
CC(C)c1ccc(C(NC(=O)CCc2ccccc2)c2ccc3cccnc3c2O)cc1 (centres undefined)	-102*
CCOC(=O)c1cccc(NC(=O)N2CCC3(CC2)Nc2cc(F)ccc2-n2cccc23)c1	351
CN(C)C(=O)c1cccc(-c2ccc(C3[C@@H]4CN(C(=O)CN5CCOCC5)C[C@H]3N4)cc2)c1 (some centres undefined)	-18
CCCC#Cc1ccc2c(c1)O[C@@H](CN(C)Cc1ccccn1)[C@H](C)CN([C@@H](C)CO)S2(=O)=O	-29
Cc1ccc(-c2nc(Cn3nnc(C(=O)NCc4ccc(C(C)C)cc4)c3C)c(C)o2)cc1	-9
COc1ccccc1C(=O)NCCc1sc(-c2ccc(Cl)cc2)nc1C	-107*
CN(C)c1ncc(-c2ccccn2)c(C2CCC(CNC(=O)c3ccn(C)c(=O)c3)CC2)n1 (centres undefined)	32
Cn1nccc1C(=O)N1CC(C(=O)NCCc2ccc(F)cc2)C1	24
CC(C)CC(=O)Nc1n[nH]c2c1CN(C(=O)C1CCN(C)CC1)C2(C)C	-76*
O=C1CCc2cc(S(=O)(=O)N3CCCc4ccccc43)cc3c2N1CCC3	1
COc1ccc(-c2nc(C(=O)NC(C)CN3CCOCC3)cs2)cc1 (centres undefined)	26
SMILES	Tgondii IFNg
COc1ccc(-n2c(=O)n(Cc3nc(-c4ccc(C)cc4)oc3C)c(=O)c3cccnc32)cc1	17
CCOCC(=O)N1CCC2(CCCN2CC2CC2)CC1	9
O=C(NC(=S)Nc1ccc2c(c1)CCC2)c1ccccc1	-5
COc1ccc(-c2nc(C)c(CCNS(=O)(=O)c3ccc4c(c3)OCCO4)s2)cc1	i
CC1=CC(C)(C)N=C(Nc2nc(C)c3cc(C)cc(C)c3n2)N1	-99*
COc1ccc2cc1Oc1ccc(cc1)C[C@H]1c3c(cc4c(c3Oc3cc5c(cc3OC)CCN(C)[C@@H]5C2)OCO4)CCN1C	-5
Cc1ccc(C(=O)N2CCc3[nH]cnc3C23CCCCC3)s1	129
Cc1cc(C(=O)N(C)Cc2ccccc2OCC(C)C)c(=O)[nH]c1C	0
Cc1ccoc1C(=O)N1CCOCC2(CCN(c3ncccn3)C2)C1 (centres undefined)	11
COc1ccccc1CC(=O)N1CCCC1c1cc2nc(C)cc(C(F)(F)F)n2n1 (centres undefined)	-21
COc1ccc(S(=O)(=O)N2CCCc3ccccc32)cc1	-113*
Nc1cccc2nc3ccccc3cc12	-99*
CC(C)N(Cc1ccccc1)C(=O)c1cc2cccnc2n(Cc2ccc(F)cc2)c1=O	-96*
COc1ccc(CCNC(=O)c2cc(NC(C)=O)ccc2Cl)cc1OC	87
O=C(O)c1ccc(Nc2ncc3c(n2)-c2ccc(Cl)cc2C(c2c(F)cccc2F)=NC3)cc1	-65
O=C(C[C@@H]1CC[C@H]2[C@@H](COC[C@H](O)CN2C(=O)c2ccncc2)O1)Nc1ccc(-c2ccccc2)cc1	-43
Cc1ccc(NC(=O)N2CCC3(CC2)Nc2ccccc2-n2cccc23)cc1Cl	i
O=C(NCCc1csc(-c2ccc(F)cc2)n1)c1ccco1	-31
Cc1cccc(S(=O)(=O)N[C@@H]2CC[C@H](CCNC(=O)Nc3cc(F)ccc3F)O[C@@H]2CO)c1	-48
O=C(C[C@@H]1CC[C@H]2NC[C@@H](O)COC[C@@H]2O1)Nc1nccs1	-1
Cc1cccnc1CN1CCN(CC(C)c2ccccc2)CC1 (centres undefined)	0
CCOc1ccc(S(=O)(=O)N2CCC3(CC2)Nc2cc(F)ccc2-n2cccc23)cc1	23
COc1ccccc1CNC(=O)c1nc(Nc2ccccc2)c2ccccc2n1	-65
C[C@H](CO)N1C[C@H](C)[C@H](CN(C)Cc2ccccc2C(=O)O)Oc2cc(-c3ccc(F)cc3)ccc2S1(=O)=O	65
Clc1ccc(CSc2nnc(-c3c[nH]c4ccccc34)o2)cc1	-58
SMILES	Tgondii IFNg
Cc1ccc(-c2nc(C(=O)Nc3cc(C)on3)c3n2CCCCC3)cc1	-110*
CC(=O)N(Cc1cccc(F)c1)C[C@H]1[C@@H](c2ccccc2)[C@@H](CO)N1C(C)=O	-19
CCOC(=O)c1cc(C)nc2c1c(=O)n(Cc1nc(-c3ccc(OC(C)C)cc3)oc1C)c(=O)n2C	-81*
CCOC(=O)c1cc(-c2ccc(C)cc2)no1	-13
CCOC(=O)c1cccc(NC(=O)CN2C(=O)CCc3cc(S(=O)(=O)N4CCCCC4)ccc32)c1	-34
Cc1ccc(-c2nc(Cn3nnc(C(=O)NCc4ccc(F)cc4)c3C)c(C)o2)cc1	110
CCn1c(CN2c3ccccc3Sc3ccccc32)n[nH]c1=S	-30
O=C(Cc1ccc(N2CC(C(=O)O)CC2=O)cc1)NC1CC1 (centres undefined)	3
CC1NC(=O)COC12CCN(C(=O)c1cnccn1)CC2 (centres undefined)	-12
C/C=C/c1ccc(C2[C@H]3CNC[C@@H]2N3S(=O)(=O)c2cccc(F)c2)cc1 (some centres undefined)	-35
N#Cc1ccc(-c2ccc3c(c2)[C@@H]2[C@@H](CCN2C(=O)C2CCCCC2)[C@H](CO)N3)cc1	-63
OC(c1ccccc1)C1CCN(CCc2ccccc2)CC1 (centres undefined)	18
Cc1ccccc1-c1ccc2c(c1)O[C@H](CN(C)C(=O)Nc1ccc(C(F)(F)F)cc1)[C@@H](C)CN([C@H](C)CO)S2(=O)=O	-97*
CC(C)c1nn(-c2ccccc2)c2c1C(c1ccoc1)CC(=O)N2 (centres undefined)	-28
O=C(NC(=O)c1ccc(C(F)(F)F)cc1)NN1CCCCCC1	-77*
CCS(=O)(=O)N1CCC2(CC1)OC(=O)C(C)=C2C(=O)NCCCOC	23
C=CC(=O)Nc1ccc2c(c1)CCC(=O)N2CCC	-11
Cc1ccc(-c2cc3c(=O)n(Cc4nc(-c5ccc(Cl)cc5)oc4C)ccn3n2)cc1	-19
O=c1n(Cc2ccncc2)nc(C(F)(F)F)c2cccn12	10
CCc1nccn1CC(=O)N1CCN2CCNC(=O)C2C1 (centres undefined)	-48
Cc1nc(CC(NC(=O)c2cc(C(C)(C)C)[nH]n2)c2ccc(Cl)cc2)cc(=O)[nH]1 (centres undefined)	7
Cc1cc(C)n(Cc2nc(-c3ccc(NC(=O)c4ccccc4F)cc3)oc2C)n1	-41
CCCN(C)C[C@H]1Oc2cc(/C=C/c3ccccc3)ccc2S(=O)(=O)N([C@H](C)CO)C[C@H]1C	-92*
Cc1ccc(CNC2=NCCNC23CCN(S(=O)(=O)c2ccc(C(C)C)cc2)CC3)cc1	-56
c1ccc(CN2CCN(c3ncnc4ccccc34)CC2)cc1	-86*
CC(C)(C)OC(=O)N1CCc2[nH]nc(Nc3ccccc3)c2C1	-5

Compound activity from PubChem BioAssay.
